For eight compounds, Potency results are on record in PubChem BioAssay (Tox21).

The nature of assay [1]: Nuclear factor erythroid 2-related factor 2/antioxidant responsive element (Nrf2/ARE) small molecule agonists: qHTS cell viability counter screen in human keratinocytes (AID 1919968; active = well fitted curve in the direction sought with a large enough effect in the repeat runs; an effect the other way counts as inactive or inconclusive; also: nearly all actives have a fitted effect of over 55% in size; also: potency is read from the fitted curve at half-maximal effect). The procedure, abridged:
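Cytotoxicity was multiplexed with the Nrf2/ARE luciferase assay in the same wells. Stably transfected HaCaT keratinocytes were treated with test compounds for 23 h at 37 C. Cell viability was then measured by CellTiter-Fluor fluorescence.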

Assay [2] is described as follows: Nuclear factor erythroid 2-related factor 2/antioxidant responsive element (Nrf2/ARE) small molecule agonists: luciferase reporter gene qHTS assay in human keratinocytes (AID 1919969). Also: nearly all actives have a fitted effect of over 35% in size. Also: potency is read from the fitted curve at half-maximal effect.
Assay [3] deals with Gonadotropin-releasing hormone receptor (Homo sapiens) (UniProt P30968). The experiment in a line: Human gonadotropin-releasing hormone receptor (GnRHR) small molecule agonists, calcium flux assay in GnRHR-HEK293 cells (AID 1920063). Also: nearly all actives have a fitted effect of over 35% in size. The gist of the method: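 Agonist activity was measured as intracellular calcium flux in HEK293 cells engineered to stably express human GnRHR. After dye loading for 1 hour at 37 C, compounds in DMSO were added and fluorescence was followed for 3 minutes.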
Chain of Gonadotropin-releasing hormone receptor (Homo sapiens) (P30968 whole entry, looked up): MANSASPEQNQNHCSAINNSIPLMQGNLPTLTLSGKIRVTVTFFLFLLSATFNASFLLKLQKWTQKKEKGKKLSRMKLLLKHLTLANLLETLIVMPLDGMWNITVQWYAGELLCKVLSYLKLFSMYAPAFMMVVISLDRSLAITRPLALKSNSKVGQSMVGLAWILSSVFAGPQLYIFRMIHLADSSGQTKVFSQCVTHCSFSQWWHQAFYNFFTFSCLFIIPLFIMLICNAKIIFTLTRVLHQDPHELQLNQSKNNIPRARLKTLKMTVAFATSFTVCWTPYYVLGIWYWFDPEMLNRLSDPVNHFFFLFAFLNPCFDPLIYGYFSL
On the technique in general: Calcium flux is commonly read through the fluorescence of an indicator in the cells.

Assay [4] concerns the target KiSS-1 receptor (Homo sapiens) (UniProt Q969F8). In words: Human kisspeptin (KISS1R) small molecule agonists, calcium flux assay in KISS1R-HEK293 cells (AID 1920064; active = well fitted curve in the direction sought with a large enough effect in the repeat runs; an effect the other way counts as inactive or inconclusive). The procedure, abridged: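 Agonist activity is monitored as intracellular calcium rise in engineered HEK293 cells carrying human KISS1R. Cells are dye-loaded for 1 h at 37 C before compound addition, and fluorescence is recorded for 3 min.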

A short description of assay [5]: G protein-coupled receptor (GPCR) small molecule agonists, calcium flux assay: HEK293 wild type cell line counter screen (AID 1920065). The procedure, abridged: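 Seed cells, incubate 18 h (37 C, 5% CO2); add calcium dye, 1 h at 37 C; pin-transfer compounds, ATP control or DMSO; read fluorescence 480/540 nm each second for 3 min.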
The nature of assay [6]: p53 small molecule agonists, cell-based qHTS assay with human liver microsomes (AID 1963577).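 Also: p53 response element beta-lactamase reporter cells with liver microsomes plus NADPH.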 The procedure, abridged: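 Metabolically competent format: test substances, human liver microsomes and NADPH (both 0.5 mg/mL final) incubated with p53RE-bla cells 16 h at 37 C. Beta-lactamase reporter signal then quantified by fluorescence.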
A short description of assay [7]: p53 small molecule agonists, cell-based qHTS assay with rat liver microsomes (AID 1963578). The gist of the method: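 Each plate received p53RE-bla cells, then compound, then rat liver microsomes and NADPH (both 0.5 mg/mL final). Plates were held 16 h at 37 C, and beta-lactamase activity was detected with LiveBLAzer over 2 h.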
The nature of assay [8]: p53 small molecule agonists, cell-based qHTS assay with human liver microsomes: qHTS cell viability counter screen (AID 1963579). Also: nearly all actives have a fitted effect of over 45% in size. Also: potency is read from the fitted curve at half-maximal effect. The gist of the method: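 Tox21 library compounds, delivered from DMSO stocks, were tested on p53RE-bla cells together with 0.5 mg/mL human liver microsomes and 0.5 mg/mL NADPH (final) over 16 h at 37 C; CellTiter-Glo luminescence served as the cytotoxicity measure.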
A general note: qHTS replaces the single test concentration by a dilution series.

The nature of assay [9]: p53 small molecule agonists, cell-based qHTS assay: qHTS cell viability counter screen (AID 1963581). Also: nearly all actives have a fitted effect of over 45% in size. The procedure, abridged:
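Viability was counter-screened in parallel with the p53 agonist reporter by measuring intracellular ATP luminescence in the same HCT-116 p53RE-bla wells after 16 h compound treatment at 37 C.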

Assay [10] can be described thus: p53 small molecule agonists, cell-based qHTS assay (AID 1963582; active = well fitted activation curve with a large enough effect in the signal ratio in the repeat runs, not every such curve was filed as active; the % refers to the signal ratio). The gist of the method: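 Cells carrying a p53-responsive bla reporter are treated with test compounds for 16 h at 37 C; beta-lactamase activity is then detected with LiveBLAzer B/G FRET substrate after 2 h at room temperature.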
For assay [11], the target named is 5-hydroxytryptamine receptor 2A (Homo sapiens) (UniProt P28223). The experiment in a line: 5-hydroxytryptamine receptor 2A (HTR2A) small molecule antagonists, cell-based qHTS assay (AID 1963586). Also: nearly all actives have a fitted effect of over 45% in size. Also: potency is read from the fitted curve at half-maximal effect. The gist of the method:
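CHO cells stably expressing human HTR2A were plated for 18 h at 37 C, then loaded with calcium dye for 1 h. Compounds were preincubated 5 min at room temperature before DOI (4 nM solution) was added. Kinetic fluorescence was read for 3 min.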

The target is the same in assay [12]. In words: 5-hydroxytryptamine receptor 2A (HTR2A) small molecule agonists, cell-based qHTS assay (AID 1963587). Also: nearly all actives have a fitted effect of over 30% in size. The procedure, abridged: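 CHO cells stably expressing human HTR2A, plated 18 h, loaded with calcium dye 1 h at 37 C. Agonist mode: compounds added and intracellular calcium fluorescence recorded kinetically for 2 min at 1 sec intervals.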
Assay [13] concerns the target Muscarinic acetylcholine receptor M1 (Homo sapiens) (UniProt P11229). The experiment in a line: Cholinergic receptor muscarinic 1 (CHRM1) small molecule antagonists, cell-based qHTS assay (AID 1963588). Also: nearly all actives have a fitted effect of over 40% in size. The gist of the method:
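Compounds were tested at 15 concentrations in three independent runs. Dye-loaded CHRM1-CHO cells were exposed 5 min at room temperature before stimulation by acetylcholine added at 50nM. Intracellular calcium was read kinetically on FDSS for 3 min.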

Assay [14] has the same target. The experiment in a line: Cholinergic receptor muscarinic 1 (CHRM1) small molecule agonists, cell-based qHTS assay (AID 1963589). Also: nearly all actives have a fitted effect of over 35% in size. The procedure, abridged:
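Cells were plated and incubated 18 h at 37 C/5% CO2, loaded with calcium dye for 1 h at 37 C, then treated with compounds in DMSO. Fluorescence was recorded kinetically at 1 sec intervals.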

Assay [15] can be described thus: cAMP Responsive Elements (CRE) small molecule antagonists, cell-based qHTS assay (AID 1963591; active = well fitted inhibition curve with a large enough effect in the signal ratio in the repeat runs, not every such curve was filed as active; the % refers to the signal ratio; also: potency is read from the fitted curve at half-maximal effect). The gist of the method:
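Cells (CRE-bla HEK 293T, DMEM with 10% dialyzed FBS and 25 mM HEPES) are seeded and incubated 18 h. Compounds are added with NKH477 agonist at 0.25 uM final for 3 h, then FRET substrate for 2 h.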

Assay [16] deals with Beta-2 adrenergic receptor (Homo sapiens) (UniProt P07550). The experiment in a line: Adrenergic beta2 receptor (ADRB2) small molecule antagonists, cell-based qHTS assay (AID 1963592). Also: series mostly up to about 92 µM; nearly all actives have a fitted effect of over 50% in size. The procedure, abridged: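 Assay format: CHO-ADRB2 cells, 18-20hr seeding at 37C/5% CO2, then compound plus 1nM isoproterenol agonist mix for 0.5hr RT. Homogeneous time-resolved fluorescence cAMP detection after 1hr, expressed as 665/615 nm ratio.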
Chain of Beta-2 adrenergic receptor (Homo sapiens) (P07550 whole entry, looked up): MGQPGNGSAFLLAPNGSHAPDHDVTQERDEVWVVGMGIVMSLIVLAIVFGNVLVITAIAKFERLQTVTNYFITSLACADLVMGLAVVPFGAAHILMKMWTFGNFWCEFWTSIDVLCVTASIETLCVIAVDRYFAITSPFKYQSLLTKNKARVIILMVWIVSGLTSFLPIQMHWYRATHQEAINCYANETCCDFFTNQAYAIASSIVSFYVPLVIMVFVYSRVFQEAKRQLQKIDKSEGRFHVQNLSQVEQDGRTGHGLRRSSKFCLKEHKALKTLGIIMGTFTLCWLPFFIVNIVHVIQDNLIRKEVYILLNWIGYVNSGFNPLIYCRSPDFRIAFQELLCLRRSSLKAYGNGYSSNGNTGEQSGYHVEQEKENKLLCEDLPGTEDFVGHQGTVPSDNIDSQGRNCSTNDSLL

In assay [17] the target is D(2) dopamine receptor (Homo sapiens) (UniProt P14416). In words: Dopamine D2 receptor (DRD2) small molecule agonists, cell-based qHTS assay (AID 1963594). Also: nearly all actives have a fitted effect of over 35% in size. The gist of the method:
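HEK293 cells stably expressing human DRD2, pre-treated with PDE inhibitor Ro20-1724 (0.1 mM final) and compound 10 min at room temperature, then stimulated with NKH477 (200nM […]) for 30 min. cAMP read by HTRF (665/620 nm).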

Assay [18] shares this target. The experiment in a line: Dopamine D2 receptor (DRD2) small molecule antagonists, cell-based qHTS assay (AID 1963595; active = well fitted inhibition curve with a large enough effect in the signal ratio in the repeat runs, with a control signal flat; the % refers to the signal ratio). The gist of the method: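 HEK293 cells stably expressing DRD2 were preincubated with 0.1 mM Ro20-1724, then with compound for 10 min at room temperature. Cells were stimulated with 200 nM NKH477 plus 12 nM quinpirole for 30 min, and cAMP was read by HTRF.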

Assay [19] in a line: cAMP Responsive Elements (CRE) small molecule agonists, cell-based qHTS assay (AID 1963590). The gist of the method:
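Cells carrying a CRE-driven beta-lactamase reporter (HEK 293T) are seeded, incubated overnight (18 h), and treated with test compounds for 3 h at 37 C; reporter activity is then detected with a FRET substrate after 2 h at room temperature.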

A short description of assay [20]: p53 small molecule agonists, cell-based qHTS assay with rat liver microsomes: qHTS cell viability counter screen (AID 1963580). Also: nearly all actives have a fitted effect of over 45% in size. The procedure, abridged: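 Cytotoxicity counter screen: intracellular ATP measured by CellTiter-Glo luminescence in the same wells as the beta-lactamase reporter read, on HCT-116 p53RE-bla cells exposed 16 h at 37 C to compounds with rat liver microsomes and NADPH, each 0.5 mg/mL final.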

SMILES strings stand for the structures. Where “and” joins values, the source holds several entries; their conditions need not be identical. Equal values may be shown once. Results filed as inconclusive are left out. Some structures have more than one record in an assay (separate samples or runs), and their calls can disagree. Calls of active or inactive are those of the source. Unless noted, calls follow the shape of the full dose curve.

Chain of KiSS-1 receptor (Homo sapiens) (Q969F8 whole entry, looked up): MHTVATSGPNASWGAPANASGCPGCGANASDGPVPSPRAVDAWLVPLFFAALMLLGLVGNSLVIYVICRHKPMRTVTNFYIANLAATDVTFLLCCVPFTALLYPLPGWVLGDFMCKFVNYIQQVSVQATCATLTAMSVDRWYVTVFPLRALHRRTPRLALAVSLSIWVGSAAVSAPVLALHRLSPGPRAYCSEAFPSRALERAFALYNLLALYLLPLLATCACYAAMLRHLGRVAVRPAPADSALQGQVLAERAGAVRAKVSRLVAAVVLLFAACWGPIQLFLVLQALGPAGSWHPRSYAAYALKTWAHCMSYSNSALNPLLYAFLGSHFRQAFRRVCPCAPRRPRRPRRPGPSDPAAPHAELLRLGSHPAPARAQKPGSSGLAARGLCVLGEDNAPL
Chain of Muscarinic acetylcholine receptor M1 (Homo sapiens) (P11229 whole entry, looked up): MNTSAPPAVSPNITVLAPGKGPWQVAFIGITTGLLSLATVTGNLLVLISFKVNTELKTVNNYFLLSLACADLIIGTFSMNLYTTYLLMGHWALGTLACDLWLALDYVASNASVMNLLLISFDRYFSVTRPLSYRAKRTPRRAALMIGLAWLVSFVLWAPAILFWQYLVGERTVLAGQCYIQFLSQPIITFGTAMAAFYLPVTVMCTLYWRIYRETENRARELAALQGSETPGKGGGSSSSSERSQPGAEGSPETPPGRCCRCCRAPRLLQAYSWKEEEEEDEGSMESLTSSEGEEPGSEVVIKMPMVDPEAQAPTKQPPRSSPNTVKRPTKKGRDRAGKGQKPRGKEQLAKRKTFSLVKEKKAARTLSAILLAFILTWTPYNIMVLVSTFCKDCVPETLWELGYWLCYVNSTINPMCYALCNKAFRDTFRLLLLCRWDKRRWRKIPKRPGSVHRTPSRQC
Chain of D(2) dopamine receptor (Homo sapiens) (P14416 whole entry, looked up): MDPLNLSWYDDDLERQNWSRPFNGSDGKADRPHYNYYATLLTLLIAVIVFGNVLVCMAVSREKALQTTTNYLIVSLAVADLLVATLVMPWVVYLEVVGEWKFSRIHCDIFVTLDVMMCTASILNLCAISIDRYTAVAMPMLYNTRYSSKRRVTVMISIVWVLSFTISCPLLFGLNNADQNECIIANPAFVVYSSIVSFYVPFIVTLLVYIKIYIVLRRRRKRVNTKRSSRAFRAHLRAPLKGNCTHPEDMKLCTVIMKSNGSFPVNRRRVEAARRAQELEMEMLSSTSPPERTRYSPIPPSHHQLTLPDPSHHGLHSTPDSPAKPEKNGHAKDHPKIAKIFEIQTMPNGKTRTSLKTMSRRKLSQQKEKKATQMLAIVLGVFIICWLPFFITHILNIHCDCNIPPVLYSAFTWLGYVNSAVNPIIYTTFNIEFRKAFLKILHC
Chain of 5-hydroxytryptamine receptor 2A (Homo sapiens) (P28223 whole entry, looked up): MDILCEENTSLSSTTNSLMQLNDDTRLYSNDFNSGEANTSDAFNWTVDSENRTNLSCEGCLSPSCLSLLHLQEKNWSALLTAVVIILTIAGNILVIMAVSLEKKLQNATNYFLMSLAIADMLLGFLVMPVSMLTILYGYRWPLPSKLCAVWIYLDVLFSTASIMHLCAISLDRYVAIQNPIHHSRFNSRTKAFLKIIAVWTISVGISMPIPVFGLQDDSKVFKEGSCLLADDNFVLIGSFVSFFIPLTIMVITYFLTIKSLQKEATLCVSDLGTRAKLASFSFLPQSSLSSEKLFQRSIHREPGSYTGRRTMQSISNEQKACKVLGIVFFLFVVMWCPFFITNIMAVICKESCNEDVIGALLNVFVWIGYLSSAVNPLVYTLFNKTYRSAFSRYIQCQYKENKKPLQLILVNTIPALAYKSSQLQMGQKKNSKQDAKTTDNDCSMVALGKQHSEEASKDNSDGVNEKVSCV

`OC[P+](CO)(CO)CO`: the Potency entry in [1], in assay [2], in [3], in assay [4], in assay [5] and in assay [6] was “inactive” in each case. The Potency result in assay [7], in assay [8], in [9], in assay [10], in assay [11] and in assay [12] was “inactive” each time. Also, the Potency entry in assay [13], in [14], in assay [15], in assay [16], in assay [17] and in assay [18] was “inactive” in each case.
Regarding `CC(C)(O)C#N`, the Potency entry in [1], in [2], in assay [3], in assay [4], in [5] and in [6] was “inactive” each time. Moreover, the Potency entry in assay [7], in [8], in assay [9], in assay [10], in assay [11] and in [12] was “inactive” in each case. The Potency result in [13], in [19], in assay [15] and in assay [17] was “inactive” in each case.
As for `OC(Cc1ccccc1Cl)(Cn1cncn1)C1(Cl)CC1` (centres undefined), the Potency entry in assay [1], in [2], in assay [3], in [4], in [5] and in assay [6] was “inactive” each time. Moreover, the Potency entry in [7], in [8], in [9], in [10], in assay [11] and in assay [12] was “inactive” in each case. In addition, the Potency entry in assay [13], in assay [14], in assay [19], in [15], in assay [16] and in assay [17] was “inactive” in each case. Also, in assay [18], the Potency result was “inactive”.
As for `O=[N+]([O-])c1cc(Cl)c(Cl)c(Cl)c1`, the Potency entry in [1], in assay [2], in [3], in assay [4], in assay [5] and in assay [6] was “inactive” throughout. The Potency result in [7], in [8], in assay [9], in assay [10], in [12] and in assay [13] was “inactive” throughout. Also, the Potency entry in assay [19], in assay [15], in assay [16], in [17] and in [18] was “inactive” each time.
On to `Oc1c(Cl)c(Cl)c(Cl)c(Cl)c1Cl`, for which the Potency in assay [1] is 30 µM (active); in assay [11], 23.2 µM (active) and inactive. In addition, the Potency result in assay [2], in assay [3], in assay [4], in assay [5], in assay [6] and in [7] was “inactive” in each case. The Potency result in assay [8], in assay [20], in [12], in [13], in assay [14] and in assay [15] was “inactive” throughout. Also, the Potency entry in assay [16], in assay [17] and in assay [18] was “inactive” each time.
Consider `Clc1ccc(COC(Cn2ccnc2)c2ccc(Cl)cc2Cl)cc1` (centres undefined), for which the Potency is 45.3 µM (active) and 27.2 µM (active) and 13.3 µM (active) in assay [1]; 22.7 µM (active) and 13.3 µM (active) in assay [2]; 38 µM (active) and inactive in assay [8]; 50.8 µM (active) in assay [15]. Also, the Potency entry in [3], in assay [4], in assay [5], in assay [6], in assay [7] and in [20] was “inactive” throughout. The Potency result in assay [19], in assay [16] and in [17] was “inactive” in each case.
As for `CC(=O)C(C)(C)C`, the Potency entry in [1], in assay [2], in [3], in assay [4], in [5] and in [6] was “inactive” throughout. Further, the Potency result in [7], in [8], in assay [9], in assay [10], in assay [11] and in assay [12] was “inactive” in each case. The Potency result in [19], in assay [15], in assay [16], in assay [17] and in assay [18] was “inactive” each time.
On to `Cc1ccc(N=C=O)cc1N=C=O`, for which the Potency result in assay [1], in assay [3], in assay [4], in assay [5], in assay [6] and in [7] was “inactive” in each case. In addition, the Potency result in assay [8], in assay [9], in [10], in assay [13], in assay [14] and in [19] was “inactive” in each case. For the same compound, the Potency entry in assay [15], in assay [16], in assay [17] and in assay [18] was “inactive” each time. Moreover, the Potency in assay [2] is 62.7 µM (active) and 48.6 µM (active).
